Source: PubChem BioAssay (National Center for Advancing Translational Sciences (NCATS))
Luc counter – counter-screen: inhibitors of Kinase-Glo firefly luciferase; Kinase-Glo luciferase, ATP luminescence, 8 min; Q27757; actives 0.28% (n = 200,000); Potency, µM (series often up to 38.3 µM), hits mostly inhibitors; further: nearly all actives have a fitted effect of over 60% in size
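Light output from Kinase-Glo luciferase with luciferin and 10 uM ATP in 50 mM imidazole pH 7.2, KCl, MgCl2, Tween 20, BSA; compound pin-delivered, 8-min ambient incubation, then luminescence read.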
ELG1 genotox – induces genotoxicity in HEK293T cells with luciferase-tagged ELG1. HEK293T ELG1-luciferase reporter, luminescence, 16 h. Potency, µM (titrated, usually from 46 µM), hits mostly activators. actives 1.3% (n = 330,000). AID 504466; further: nearly all actives have a fitted effect of over 60% in size
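DMSO vehicle served as control against compound-treated ELG1-luciferase HEK293T cells; exposure lasted 16 hr at 37 °C and 5% CO2, followed by ONE-Glo luminescence detection after 30 min.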
Rab9 prom act – Rab9 promoter activation. Huh7 Rab9 promoter-luciferase reporter, luminescence, 24 h. Potency, µM (top dose mostly 9.22 µM), actives largely listed as activators. actives 2.8% (n = 320,000); further: nearly all actives have a fitted effect of over 60% in size
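Luminescence read-out: Huh7 cells stably expressing Rab9-luciferase, treated 24 h with compound at 37 °C, then lysed with luciferase reagent for 10 min at ambient before reading.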
NPC1 promoter act – activators of NPC1 promoter. Huh7 NPC1 promoter luciferase reporter, 24 h. Potency, µM (highest dose often 9.22 µM), actives largely listed as activators. actives 2.4% (n = 320,000). AID 485313; further: nearly all actives have a fitted effect of over 60% in size
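Huh7 reporter cells (NPC1 promoter driving luciferase) are dosed with compound for 24 h at 37 °C, 5% CO2; luciferase detection reagent is then added and luminescence measured after 10 min at ambient temperature.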
FLuc counter – firefly luciferase modulation, counter-screen for miR-21 project; purified FLuc, Km substrates, luminescence inhibition; Potency, µM (doses to about 57.5 µM), most hits filed as inhibitors; actives 6.9% (n = 360,000); further: nearly all actives have a fitted effect of over 55% in size
Target sequence (P08659 whole entry, looked up): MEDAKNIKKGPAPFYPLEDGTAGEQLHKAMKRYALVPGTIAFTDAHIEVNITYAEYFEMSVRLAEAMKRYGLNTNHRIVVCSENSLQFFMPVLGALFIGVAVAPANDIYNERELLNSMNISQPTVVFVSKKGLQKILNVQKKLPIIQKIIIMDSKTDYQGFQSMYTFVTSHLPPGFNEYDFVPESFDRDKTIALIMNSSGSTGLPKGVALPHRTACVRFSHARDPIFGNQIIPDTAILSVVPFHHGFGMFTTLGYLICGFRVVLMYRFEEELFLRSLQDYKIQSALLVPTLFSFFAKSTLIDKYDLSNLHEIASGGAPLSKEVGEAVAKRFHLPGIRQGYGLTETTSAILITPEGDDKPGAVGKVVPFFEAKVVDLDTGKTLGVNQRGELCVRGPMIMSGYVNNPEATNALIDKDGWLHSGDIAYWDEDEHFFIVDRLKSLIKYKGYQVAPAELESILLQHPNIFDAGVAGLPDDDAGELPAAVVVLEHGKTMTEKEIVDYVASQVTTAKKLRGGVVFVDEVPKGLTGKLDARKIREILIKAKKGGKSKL
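Purified P. pyralis luciferase, 10 nM final, with Km-level 10 uM D-luciferin and 10 uM ATP in 50 mM Tris acetate pH 7.5, 10 mM Mg acetate, 0.01% Tween-20, 0.05% BSA; 6-point qHTS titration about 60 µM downward; luminescence read.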
SMN2 splice enh – increases expression of the SMN2 splice variant; Potency, µM (highest dose often 46.1 µM), actives largely listed as activators; AID 1458; HEK293 SMN2-luciferase splicing reporter, luminescence, 30-36 h; actives 2.8% (n = 210,000); further: nearly all actives have a fitted effect of over 55% in size
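HEK293 cells carry an SMN2 minigene-luciferase reporter in which exon 7 inclusion puts luciferase in frame. Cells were seeded at 2000 cells/well, attached for 10-12 hours, then exposed to compounds for 30-36 hours at 37C before ONE-Glo luminescence.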
A number is an active result; – = inactive; ? = inconclusive; · = no result shown; [ ] = remark or other dose. Hits are enriched below; roughly 7.5% of the tested compounds scored in any of these assays. The call rests on the fitted dose curve; in most records, active means well fitted curve in the direction sought with a large enough effect; inconclusive means small, poorly fitted or top-dose-only effect, or another doubt; inactive means no such curve, though single readings can be large; an effect the other way counts as inactive or inconclusive.

SMILES | Luc counter | ELG1 genotox | Rab9 prom act | NPC1 promoter act | FLuc counter | SMN2 splice enh
O=C(NNC(=O)c1cc2cc(Br)ccc2oc1=O)c1ccc(O)cc1 | – | – | – | – | – | –
Cc1ccccc1C(=O)N1CCC(C(=O)Nc2cc(C(F)(F)F)ccc2N2CCCC2)CC1 | · | – | – | – | – | ·
CC1(C)CC(=O)C(N=Nc2ccc(Br)cc2)=C(O)C1 | · | 10µM | – | – | 3.4µM | ·
COc1cccc(NC(=O)c2cnc(SCC(=O)N3CCCc4ccccc43)n(C)c2=O)c1 | · | · | · | · | – | ·
Cc1ccc(/C=N/c2sc3c(c2C#N)CCC3)s1 | – | ? | ? | ? | 0.67µM | 7.1µM
COc1ccc(OC)c(NC(=O)Cn2c(=O)n(-c3ccc(Cl)cc3)c(=O)c3c(C)c(C)sc32)c1 | · | · | · | · | – | –
Cc1cc(C)n2cc(CSCc3ccco3)nc2n1 | – | – | – | – | – | –
O=C(Nc1nnc(SCc2ccc(F)cc2)s1)c1ccc2ncsc2c1 | – | ? | ? | ? | ? | 13µM
CC(C)c1ccc(NC(=O)COC(=O)C2CCCCC2)cc1 | · | – | – | – | 1.2µM | ·
O=C(Nc1ccccc1O)c1c(O)c2c([nH]c1=O)CCCC2 | – | ? | 3.5µM | ? | 7.6µM | 18µM
O=C(NCCSc1ccccc1)c1ccc(Br)cc1 | – | 3.3µM | 0.56µM | 0.79µM | 1.3µM | 6.3µM
COc1ccc(-n2ccn(Cc3ccc(C)cc3)c(=O)c2=O)cc1OC | · | · | · | · | – | ·
O=C(Nc1nc2ccccc2[nH]1)c1ccccc1 | 11µM | 0.52µM | 1.6µM | ? | 1.5µM | 4µM
C/C(=N/NC(=O)OC(C)(C)C)c1ccco1 | – | ? | 2.51µM | ? | 19µM | 14.1µM
COc1cccc(C(=O)NC(=O)Nc2ccc(-n3nc(C(F)(F)F)cc3C(F)(F)F)cc2)c1 | · | · | · | · | – | –
CSc1ccc(/C=C/C(=O)c2c(O)cc(C)oc2=O)cc1 | · | – | ? | – | 4.3µM | ·
CC(=O)c1c(C)nc(Nc2nc3ccccc3s2)nc1C | · | ? | ? | ? | 0.757µM | ·
Cc1ccc(OCC(=O)Nc2ccc(N3CCCC3)cc2)cc1C | – | – | – | – | – | –
O=C(Nc1ccccn1)c1cccs1 | – | · | · | · | ? | –
COc1ccc(S(=O)(=O)Oc2ccccc2C(N)=O)cc1 | · | – | – | – | – | ·
Cc1ccc(CNCc2ccc3c(c2)n(C)c(=O)n3C)cc1 | · | · | · | · | – | ·
C#CCN(C(=O)c1ccc(OC2CCN(Cc3ccccn3)CC2)cc1)C1CCCCC1 | · | – | – | – | – | ·
CC1CCN(c2ccc(NC(=O)c3ccc([N+](=O)[O-])o3)cc2)CC1 | · | 3.7µM | 2µM | ? | 1.1µM | ·
O=C(Nc1ccccc1C(=O)Nc1ccccc1C(=O)O)c1ccccc1 | · | – | – | – | 15µM | ·
O=C1ON=C(c2ccc(Cl)cc2)/C1=C/c1ccc(O)cc1 | – | ? | – | – | 11µM | –
SMILES | Luc counter | ELG1 genotox | Rab9 prom act | NPC1 promoter act | FLuc counter | SMN2 splice enh
C[C@@H](N)CCCP(=O)(O)O | · | · | · | · | · | –
CCOCCCN1C(=O)CN(C2CCCCCC2)C(=O)C1c1ccc(OC(C)C)c(OC)c1 (centres undefined) | · | · | · | · | – | ·
CCOc1ccc(NC(=O)CSc2ccc(-c3ccccn3)nn2)cc1 | · | – | – | – | – | ·
COc1ccc(N/C(C)=C/C(=S)Nc2ccccc2)cc1 | – | – | – | – | 11µM | –
CCc1ccc2oc(C(=O)Nc3sc4c(c3C(=O)NC)CCCC4)cc(=O)c2c1 | · | · | · | · | – | –
CCOC(=O)c1cnc(Nc2ccccc2)nc1C(F)(F)F | · | – | – | – | 23.9µM | ·
O=C(N/N=C/c1ccc(O)cc1)c1cccc(N/N=C/c2ccc(O)cc2)c1 | · | ? | 0.89µM | 0.56µM | 2.1µM | ·
COc1ccc(N2CC(C(=O)Nc3ccc(S(=O)(=O)Nc4nccs4)cc3)CC2=O)c(OC)c1 (centres undefined) | · | – | – | – | – | ·
COc1cccc(-c2nnc3sc(CN4CCCCC4)cn23)c1 | · | · | · | · | – | ·
O=C(CNC(=O)c1ccc2c(c1)OCCO2)N/N=C/c1ccco1 | · | – | – | – | – | ·
COc1ccc(OC)c(N/C=C/C(=O)c2ccccc2)c1 | · | ? | ? | ? | 0.067µM | ·
COc1ccc(Nc2n[nH]c(C)c2[N+](=O)[O-])cc1 | – | ? | 3.5µM | – | ? | –
CCCCCCCNC(=O)C1(CC2CC(c3ccc(Cl)cc3)=NO2)CCN(C(=O)C2(C)CC2)CC1 (centres undefined) | · | – | – | – | – | ·
c1coc(-c2nnc(NC3=NCCC3)o2)c1 | – | 16µM | 3.5µM | ? | 19µM | 13µM
CC(=O)c1sc(NC(=O)c2ccc(F)c(F)c2)nc1C | – | 16µM | 3.2µM | ? | ? | –
O=C1C(c2ccc(F)cc2)N(CCc2ccccc2)C(=O)CN1C1CCCCC1 (centres undefined) | · | · | · | · | – | ·
O=C(NCCc1ccccn1)c1ccc(OC2CCN(CCc3ccccc3)CC2)cc1 | · | ? | 2.82µM | 3.16µM | 19µM | ·
O=C(NCCC1=CCCCC1)c1ccc(Cl)cc1 | – | ? | 0.282µM | 0.316µM | 1.35µM | ·
O=C(NCCc1cccc(Cl)c1)c1ccc(OC2CCN(Cc3ccccn3)CC2)cc1 | · | ? | – | ? | 19µM | ·
CCN=C1NN=C(c2cc(C)n(Cc3ccco3)c2C)CS1 | – | ? | – | – | 0.213µM | –
Cc1ccc(-c2nn(-c3ccccc3)cc2/C=N/NC(=O)c2ccncc2)o1 | – | ? | – | – | 12µM | 14µM
CCN(CC)c1ccc(/C=N/OCC(=O)Nc2cccc(C)c2)cc1 | – | – | – | – | 12µM | –
O=C(Nc1ccc(S(=O)(=O)N2CCCCC2)cc1)c1ccc(F)cc1 | · | – | – | – | – | ·
COc1ccccc1NC(=O)c1cccc(NC(=O)c2ccco2)c1 | – | – | – | – | ? | –
CCN(CC)C(=O)CSc1ncnc2c(-c3cccs3)nsc12 | – | – | 3.2µM | ? | –[2.3 µM] | –
SMILES | Luc counter | ELG1 genotox | Rab9 prom act | NPC1 promoter act | FLuc counter | SMN2 splice enh
CCCCCOc1ccc(C2c3c(oc4ccccc4c3=O)C(=O)N2c2nc(C)c(C)s2)cc1OCC (centres undefined) | · | · | · | · | – | –
Cc1cc(C)c(S(=O)(=O)N2CCCC(C(=O)NC3CCCC3)C2)c(C)c1 (centres undefined) | · | – | – | – | – | ·
CCOC(=O)CNC(=O)c1cc(-c2ccc3c(c2)OCCO3)oc1C | – | ? | – | – | 9.53µM | –
COc1ccc(C(=O)/C(C#N)=N/Nc2cccc([N+](=O)[O-])c2)cc1 | – | – | – | – | ? | –
O=C1NC(=Nc2ccccc2)S/C1=C/c1cccs1 | – | ? | ? | ? | 11µM | ?
CCOC(=O)c1csc(-c2ccc(OC)c(OC)c2)n1 | – | – | – | – | ? | –
C/C(=N\NC(=O)C1CC1c1ccccc1)c1cccs1 (centres undefined) | – | – | – | – | – | –
Cc1ccccc1C(=O)N1CCC(C(=O)NN2C(=O)NC3(CCC(C)CC3)C2=O)CC1 (centres undefined) | · | – | – | – | – | ·
C/C(=N\NC(=O)CSCc1ccccc1Cl)c1cccc(NC(=O)c2ccccc2)c1 | – | – | – | – | – | –
O=C(Nc1ncc(Cc2ccccc2)s1)C1CCCO1 (centres undefined) | – | ? | 2.2µM | 1.1µM | 4.3µM | 5µM
COc1ccc(OC)c(Nc2nc(=O)c3cccnc3s2)c1 | 11.2µM | – | – | – | 16.9µM | –
